# Compounds with a hit are over-represented: about 19% of the library has one in this group of screens.
# DT40 TDP1 CPT: qHTS for Inhibitors of human tyrosyl-DNA phosphodiesterase 1 (TDP1): qHTS in cells in presence of CPT | chicken DT40 Tdp1-/-;hTDP1 cells + 20 nM CPT, ATP luminescence, 48 h | Potency, µM (top dose mostly 46.2 µM), inactives show top-dose activity change, negative = growth inhibition, actives largely listed as inhibitors | 12% of 420,000 active; also: potency is read from the fitted curve at half-maximal effect; nearly all actives have a fitted effect of over 55% in size
#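 Chicken DT40 Tdp1-/- cells stably complemented with human TDP1 were seeded at 400 cells/well in medium containing 20 nM camptothecin, exposed to pin-transferred compounds, and grown at 37 °C for at least 48 hr. Viability was read as ATP luminescence.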
# IL-1B inflam inh: qHTS for Inhibitors of Inflammasome Signaling: IL-1-beta AlphaLISA Primary Screen; 4.7% of 360,000 active; activity change, % at 57.5 µM; THP-1 LPS/ATP IL-1B secretion, AlphaLISA, 16 h; stronger effect = lower value; in the data active = activity change below about -50%; inconclusive = mostly about -30% to -49%
#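 Secreted IL-1B measured by AlphaLISA bead assay after 16 h compound exposure of THP-1 cells; compounds (final up to 57.5 uM) added 1 h before LPS (250 ng/mL) and ATP (1.25 mM) stimulation; lower signal means less secretion.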
# DT40 TDP1 no CPT: qHTS for Inhibitors of human tyrosyl-DNA phosphodiesterase 1 (TDP1): qHTS in cells in absence of CPT. DT40 Tdp1-/- hTDP1 cells, no CPT, ATP luminescence, 48 h. AID 686978, 2013. 15% of 420,000 active. Potency, µM (titrated, usually from 46.2 µM), for inactives: top-dose activity change, negative = growth inhibition, actives largely listed as inhibitors; also: potency is read from the fitted curve at half-maximal effect; nearly all actives have a fitted effect of over 55% in size
#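 Camptothecin absent (DMSO only). Human TDP1-complemented DT40 knockout cells, 400 cells/well, 37 °C for minimum 48 hr; ATP measured via CellTiter-Glo, 30 min dark incubation, luminescence.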
# HT1080 IDH1KD tx: qHTS for induction of synthetic lethality in tumor cells producing 2HG: qHTS for the HT-1080-IDH1KD cell line | 2% of 360,000 active | HT-1080 IDH1 knockdown viability, ATP luminescence, 48 h | Potency, µM (highest dose often 46.1 µM), without a hit: top-dose activity, negative = toxicity, hits mostly cytotoxic | AID 686971, 2013;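 also: potency is read from the fitted curve at half-maximal effect; 0% = DMSO wells and -100% = cell-free medium wells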
#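 % activity derives from luminescence (CellTiter-Glo), normalised to DMSO and no-cell wells. HT-1080-IDH1KD cells, 750/well, had 48 h compound exposure at 37 °C.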
# HT1080NT lethal: qHTS for induction of synthetic lethality in tumor cells producing 2HG: qHTS for the HT-1080-NT fibrosarcoma cell line; 1.6% of 360,000 active; HT-1080-NT fibrosarcoma viability, CellTiter-Glo ATP luminescence, 48 h; Potency, µM (highest dose often 46.1 µM), inactives show at the top dose activity, negative = less viability, usual class: cytotoxic;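 also: NT is the 2HG producing partner of a matched IDH1 knockdown line; potency is read from the fitted curve at half-maximal effect; 0% = DMSO-treated cells and -100% = media-only wells without cells; nearly all actives have a fitted effect of over 55% in size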
#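 Viability of the 2HG-overproducing fibrosarcoma line after 48 hours of compound exposure at 37 degrees C was determined by luminescence with CellTiter-Glo, and concentration-effect curves were then fitted and categorized.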
# The depositor's hits bear a star; ? = inconclusive; . = no result shown; ! = a repeat was not active; [ ] = dose if it differs, or a comment. Unless noted, calls follow the shape of the dose curve; as a rule, active = well fitted curve in the direction sought with a large enough effect; inconclusive = small, poorly fitted or top-dose-only effect, or another doubt; inactive = no such curve, though single readings can be large; an effect the other way counts as inactive or inconclusive. Unless noted, % is scaled to controls: 0 for no effect and ±100 for the full control effect.
SMILES,DT40 TDP1 CPT,IL-1B inflam inh,DT40 TDP1 no CPT,HT1080 IDH1KD tx,HT1080NT lethal
COc1ccc(N2CCN(C(=O)COc3ncnc4ccccc34)CC2)cc1,0.8%,9.5,-27.3%,-9.6%,3.8%
COc1ccc(-c2csc(NC(C)c3nc4cc(Cl)c(Cl)cc4n3CCCO)n2)cc1 (centres undefined),?,-25.6,14.6µM*,?,?
c1csc(C2=Nn3c(nnc3-c3ccncc3)SC2)c1,14.6µM*,-75.4*,14.6µM*,-14.5%,-0.2%
CCCCCCCC1CC(/C(C)=N/NC(N)=O)OC1=O (centres undefined),18.4µM*,14.4,?,10.1%,17.6%
OC(c1ccccc1)c1ncc(-c2ccc(Cl)cc2)[nH]1 (centres undefined),-3.5%,19.3,-9.9%,0.0%,20.8%
CCCOc1ccc(C(=O)Nc2ccc(Cl)cn2)cc1,-17.8%,?,-20.7%,-1.0%,1.4%
O=C(COC(=O)C1CC1)Nc1c(Cl)cccc1C(F)(F)F,-2.4%,-4.0,5.0%,14.3%,3.1%
O=C(Cn1cc(C(=O)C(F)(F)F)c2ccccc21)N1CCOCC1,0.1%,6.6,21.2%,13.1%,10.4%
COc1ccc(C(=O)NCC(c2cccnc2)N2CCN(c3ccccc3)CC2)cc1 (centres undefined),?,.,16.4µM*,.,.
Cc1ccc2cc(C#N)c(N3CCCN(C(=O)C4CCCO4)CC3)nc2c1 (centres undefined),-8.1%,0.0,-0.8%,2.4%,12.8%
O=S(=O)(c1ccc(C2CCCCC2)cc1)N1CCCC1,?,-64.7*,?,2.2%,-1.2%
O=C(NC1CC1)c1cccc(NC(=O)c2cnn(-c3ccccc3)n2)c1,23.1µM*,7.5,16.4µM*,6.8%,2.7%
O=C(NCC1CCCO1)c1cc2cc(F)ccc2[nH]1 (centres undefined),-26.9%,28.0,0.8%,5.8%,-0.3%
Cc1ccccc1-n1cnc2cc(NCc3cccs3)ccc21,?,-11.3,23.1µM*,?,-28.1%
Oc1ccc(C2=NN(c3ccccc3)C(c3ccc(F)cc3)C2)cc1 (centres undefined),?,-97.8*,?,25.9µM*,18.4µM*
CCn1cc(C(=O)NCCc2ccc(Cl)cc2)c(=O)c2cc(S(=O)(=O)N3CCC(C)CC3)ccc21,?,.,18.4µM*,.,.
O=C(Nc1ccc(F)cc1)C1CCCN(c2ncnc3c2nc2n3CCCCC2)C1 (centres undefined),13µM*,.,11.6µM*,.,.
COc1ccc(COc2ccc3c(C)cc(=O)oc3c2)cc1,?,-6.6,?,-0.1%,7.0%
COc1ccc(C(CNC(=O)c2cc(S(=O)(=O)N3CCN(c4ccccc4)CC3)ccc2Cl)N(C)C)cc1 (centres undefined),20.6µM*,?,18.4µM*,?,?
O=C(C1=C[C@H](c2ccc(C(F)(F)F)cc2)C[C@H](OCCCCO)O1)N1CCN(Cc2ccc3c(c2)OCO3)CC1,?,-66.6*,?,?,-25.3%
CCOC(=O)c1cc(C)n(CCc2ccccc2)c1C,-16.4%,?,-24.1%,11.1%,27.0%
Cc1ncc2c(c1CNC(=O)c1cncs1)CCN(C(=O)c1ccc(-c3ccccc3)cc1)C2,-2.2%[9.04 µM],.,-24.6%,.,.
C=C(C)CSc1nc2sc3c(c2c(=O)n1Cc1ccccc1)CC(C)(CC)OC3 (centres undefined),?,.,11.6µM*,.,.
CCS(=O)(=O)N1CCCC(C(=O)Oc2ccc(Br)cc2)C1 (centres undefined),-4.1%,0.0,-11.7%,-8.6%,-2.6%
CCOc1ccc(C(=O)N/N=C/c2cc(Cl)ccc2[N+](=O)[O-])cc1,5.0%,-13.9,-24.9%,17.2%,27.8%

# Screening data (PubChem)
